Bioassay records (PubChem BioAssay)
HTR5A inv ctr: inverse agonist of human HTR5A in OPRM1-OPRD1 counter-screen. P47898. HTR5A cell line, luminescence, inverse agonism. AID 504634. actives 0.083% (n = 340,000). inhibition, % at 9.3 µM; in the data active = inhibition mostly above about 23%, no sharp cut-off; inactive = mostly below about 18%;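 note: 0% = cells with DMSO and 100% = no-cell wells with DMSO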
HTR5A ag ctr: counter-screen for OPRM1-OPRD1 agonists: human HTR5A agonism | HTR5A agonist assay, luminescence, cell-based | activation, % at 9.3 µM | actives 0.61% (n = 340,000); in the data active = activation mostly above about 9.5%, no sharp cut-off; inactive = mostly below about 7.6%;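 note: 0% = cells with vehicle only and 100% = reference agonist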
MOR-DOR inv ag: inverse agonists of human mu-delta opioid receptor heterodimerization; actives 0.21% (n = 340,000); cell-based MOR-DOR heterodimer luminescence, inverse agonism; inhibition, % at 9.3 µM; P35372+P41143; in the data active = inhibition above about 22%, passing the limit was not always enough;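 note: 0% = cells with DMSO and 100% = wells without cells with DMSO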
Target sequence (P35372 whole entry, looked up): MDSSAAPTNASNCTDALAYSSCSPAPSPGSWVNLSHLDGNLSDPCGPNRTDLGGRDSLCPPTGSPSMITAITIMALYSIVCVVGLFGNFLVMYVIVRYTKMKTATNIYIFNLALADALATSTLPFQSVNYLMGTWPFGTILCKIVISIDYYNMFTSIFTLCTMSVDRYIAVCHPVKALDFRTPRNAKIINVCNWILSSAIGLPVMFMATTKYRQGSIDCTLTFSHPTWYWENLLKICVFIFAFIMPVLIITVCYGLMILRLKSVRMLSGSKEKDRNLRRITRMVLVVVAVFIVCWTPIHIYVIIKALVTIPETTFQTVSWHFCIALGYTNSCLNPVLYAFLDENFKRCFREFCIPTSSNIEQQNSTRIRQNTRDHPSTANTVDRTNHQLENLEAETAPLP
Target sequence (P41143 whole entry, looked up): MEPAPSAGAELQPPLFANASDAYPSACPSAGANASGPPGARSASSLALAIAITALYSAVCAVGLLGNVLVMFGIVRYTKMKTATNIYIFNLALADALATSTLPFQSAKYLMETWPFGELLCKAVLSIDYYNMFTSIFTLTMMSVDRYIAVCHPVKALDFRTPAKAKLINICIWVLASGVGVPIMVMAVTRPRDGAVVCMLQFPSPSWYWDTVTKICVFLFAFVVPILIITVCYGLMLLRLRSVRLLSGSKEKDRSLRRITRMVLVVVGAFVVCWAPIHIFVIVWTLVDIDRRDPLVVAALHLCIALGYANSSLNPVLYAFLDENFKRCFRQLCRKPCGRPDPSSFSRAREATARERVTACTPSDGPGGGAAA
MOR-DOR ag-1: OPRM1-OPRD1 heterodimerization agonism; P35372+P41143; AID 504326; cells, luminescence; actives 0.3% (n = 340,000); activation, % at 9.3 µM;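 note: 0% = vehicle-treated cells and 100% = reference agonist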
MOR-DOR ag-2: opioid heterodimer agonism, HTR5A counter-screen; shares compounds with HTR5A ag ctr; U2OS counter-screen cells, complementation luminescence, 3 h; activation, % at 9.3 µM; actives 13% (n = 800); AID 504913
HTR5A ag confirm: HTR5A (human) agonism, confirmation | shares compounds with HTR5A ag ctr | HTR5A agonist cell assay, luminescence | activation, % at 9.3 µM | actives 17% (n = 800) | AID 504915; in the data active = activation above about 17%;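 note: 0% = cells with vehicle only and 100% = full reference agonist response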
Numbers without * were called inactive; nt = not tested or not shown. A selection: hits, their analogues and other compounds. The true share with any hit is near 1.1%. Cut-off read from the data, not from the text of the source, unless noted: active = activation above about 18%; inactive = the rest.

SMILES | HTR5A inv ctr | HTR5A ag ctr | MOR-DOR inv ag | MOR-DOR ag-1 | MOR-DOR ag-2 | HTR5A ag confirm
CN(C)c1cccc(NC(=O)Cc2ccc(F)cc2)c1 | 12 | 18* | 8 | -1 | 1 | 8
CC[C@]12C(=O)N(C)C[C@H]([C@@H]3C(=O)N(C)C(=O)[C@@H]31)N2C(=O)c1ccc(Cl)cc1 | -14 | 5 | 18 | -3 | nt | nt
CCCn1c(N)c(C(=O)COC(=O)c2cccc(S(=O)(=O)N3CCOCC3)c2)c(=O)[nH]c1=O | 0 | 0 | 16 | -4 | nt | nt
C[C@H](CO)N1C[C@H](C)[C@@H](CN(C)C(=O)Nc2ccccc2)Oc2c(NS(=O)(=O)c3cccs3)cccc2C1=O | 4 | 5 | 2 | 0 | nt | nt
COc1ccc2c(c1)CC/C2=N\OC(=O)c1ccccc1C | -3 | 5 | -11 | 2 | nt | nt
COC(=O)c1ccc(CSc2nnc(NC(=O)C3CCCO3)s2)cc1 (centres undefined) | -4 | 2 | 11 | -2 | nt | nt
COC(=O)c1c(NC(=O)C2COc3ccccc3O2)sc2c1CCN(C(C)=O)C2 (centres undefined) | -2 | 1 | 2 | 0 | nt | nt
COc1ccc(NC(=O)CSc2nnc(Cc3cccn3C)n2-c2ccc(C)cc2)cc1OC | -49 | 15* | 9 | -2 | 3 | 3
CC(NC(=O)c1cn(C)c2ccc(S(=O)(=O)N3CCCC3)cc2c1=O)c1ccccc1 (centres undefined) | 13 | -2 | 17 | -3 | nt | nt
Cc1cc(N2CCN(C(=O)/C=C/C(=O)O)CC2)c2ccccc2n1 | -56 | 15* | -5 | 1 | 1 | 0
Cc1cc(O)c(C(C)C)cc1C1(c2cc(C(C)C)c(O)cc2C)OC(=O)c2ccccc21 | -5 | 20* | -65 | 13 | 6 | 13
COc1ccc(C(=O)Nc2cc(OC)ccc2OC)cc1 | -3 | -9 | 9 | -1 | nt | nt
CCC(C)(C)c1ccc(OCCCC[n+]2cccc(C)c2C)c(C(C)(C)CC)c1 | -44 | 21* | -56 | 11 | -2 | -2
O=C(CNS(=O)(=O)c1ccccc1)N1CCN(c2ccccc2)CC1 | -15 | 16* | -13 | 2 | 1 | 0
O=C(Nc1c(F)cccc1F)C1CCN(C(=O)c2cccs2)CC1 | 25 | 0 | 5 | -1 | nt | nt
Cc1ccc(-n2ncc3c(NCc4ccc5c(c4)OCO5)ncnc32)c(C)c1 | -10 | 15* | -7 | 1 | 1 | 3
CCOc1ccc(C(CC(=O)O)NC(=O)c2cccs2)cc1OC (centres undefined) | 35 | 0 | 2 | 0 | nt | nt
c1cncc(-c2nc3ccccn3c2Nc2ccc3c(c2)OCCO3)c1 | -65 | 30* | -13 | 2 | 1 | -3
O=C(C1CCN(S(=O)(=O)c2ccc3c(c2)OCCO3)CC1)N1CCc2ccccc21 | -86 | 33* | 1 | 0 | 1 | 23*
CC(C)Cn1c(N)c(C(=O)COC(=O)c2c(O)c(Cl)cc(Cl)c2Cl)c(=O)n(C)c1=O | 10 | -4 | 11 | -3 | nt | nt
CCOC(=O)c1cc2sc(C)cc2n1CC(=O)NCc1ccc(F)cc1 | -22 | 20* | -47 | 8 | 3 | 5
COc1ccc(N=C2C(=O)N3CCCc4cccc2c43)cc1 | 27 | 4 | 22 | -5 | nt | nt
OCCCN=C1CCCc2c1[nH]c1ccc(Cl)cc21 | -11 | 5 | 2 | 0 | nt | nt
O=C(Nc1ccccc1)c1ncoc1-c1ccc(Cl)cc1 | -50 | 19* | -14 | 3 | 2 | 2
Cc1ccc(S(=O)(=O)CCC(=O)OCC(=O)N2c3ccccc3CC2C)cc1 (centres undefined) | -76 | 29* | -4 | 1 | 0 | 33*
SMILES | HTR5A inv ctr | HTR5A ag ctr | MOR-DOR inv ag | MOR-DOR ag-1 | MOR-DOR ag-2 | HTR5A ag confirm
CC1Cc2ccccc2N1C(=O)COC(=O)c1c2c(nc3ccccc13)CCCCC2 (centres undefined) | -91 | 22* | -29 | 6 | 12 | 4
COc1ccc(N2C(=O)CCC(C(=O)O)C2c2ccc(F)cc2)cc1 (centres undefined) | -23 | 16* | 9 | -2 | 1 | 4
NC(=O)CSc1nnc(-c2ccco2)n1-c1ccccc1 | 10 | -3 | 9 | -2 | nt | nt
O=C(NN1C(=O)c2ccccc2C1=O)C1CC2CCC1C2 (centres undefined) | -19 | 14* | -4 | 1 | 0 | -1
CCCOC(=O)C(C)n1cnc2scc(-c3ccc(C)cc3)c2c1=O (centres undefined) | -11 | 3 | -4 | 1 | nt | nt
COc1ccc(-c2csc(NC(C)c3nc4cc(C(=O)NCCCO)ccc4n3Cc3ccc(C)cc3)n2)cc1 (centres undefined) | -143 | 30* | 4 | -1 | 0 | 38*
COCCn1c(N)c(Sc2ccc(C)cc2)c(=O)[nH]c1=O | 7 | -3 | 8 | -1 | nt | nt
COc1ccc(C)c2sc(N(CCN(C)C)C(=O)/C=C/c3cccs3)nc12 | -66 | 16* | -36 | 7 | 10 | 18*
